Screening results: PubChem BioAssay, several laboratories
FBA Mtb inh = Mtb fructose-bisphosphate aldolase inhibition | P9WQA3 | inhibition, % at 1 µM | purified M. tuberculosis FBA, fluorescence read-out | AID 588726 | 360,000 compounds, 2.3% hits; in the data active = inhibition above about 27%;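 note: 0% = vehicle and 100% = reference inhibitor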
Target sequence (P9WQA3 whole entry, looked up): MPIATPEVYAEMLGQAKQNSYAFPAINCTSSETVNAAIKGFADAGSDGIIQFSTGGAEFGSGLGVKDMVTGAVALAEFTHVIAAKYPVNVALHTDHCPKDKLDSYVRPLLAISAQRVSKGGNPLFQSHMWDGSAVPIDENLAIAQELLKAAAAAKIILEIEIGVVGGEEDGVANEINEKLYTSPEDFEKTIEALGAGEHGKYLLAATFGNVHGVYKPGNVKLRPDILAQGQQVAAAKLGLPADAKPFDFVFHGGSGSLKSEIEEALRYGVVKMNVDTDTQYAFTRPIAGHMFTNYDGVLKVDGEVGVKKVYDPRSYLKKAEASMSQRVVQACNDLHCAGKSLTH
GDH-TPI counter-1 = GDH-TPI coupled enzyme inhibition counter-screen | 360,000 compounds, 1.2% hits | GDH-TPI coupled enzyme counterscreen, NADH absorbance | inhibition, % at 4.8 µM;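 note: 0% = DMSO wells and 100% = wells lacking the enzyme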
BH1578 lux ind = induces V. cholerae light production without autoinducers; V. cholerae BH1578 lux reporter, luminescence, 6 h; activation, % at 18.7 µM; 350,000 compounds, 0.16% hits; in the data active = activation mostly above about 9.7%, no sharp cut-off
CCHFV vOTU inh = CCHFV vOTU protease inhibition. inhibition, % at 11.5 µM. 370,000 compounds, 0.55% hits. Pep-AMC fluorescence; note: 0% = vehicle wells with enzyme and 100% = no enzyme wells
Mtb FBA confirm = confirmation of M. tuberculosis fructose-bisphosphate aldolase inhibitors | purified M. tuberculosis FBA, fluorescence read-out | 5,600 compounds, 78% hits | shares compounds with FBA Mtb inh | inhibition, % at 1 µM | AID 651616; in the data active = inhibition above about 27%;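 note: 0% = vehicle wells and 100% = reference inhibitor wells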
GDH-TPI counter-2 = counter-screen for M. tuberculosis FBA inhibitors: GDH-TPI coupled enzyme inhibition; shares compounds with FBA Mtb inh; 5,600 compounds, 81% hits; AID 652141; GDH-TPI coupled enzyme counterscreen, fluorescence; inhibition, % at 1 µM; in the data active = inhibition above about 10%
GDH-TPI DR = GDH-TPI dose response counter-screen for Mtb FBA; shares compounds with FBA Mtb inh; GDH-TPI coupled enzyme assay, fluorescence, artifact counterscreen; IC50, µM; 170 compounds, 79% hits; AID 652145; call rule not given here
Numbers without * were called inactive; i = inactive; . = not tested or not shown; + = active, no number. A selection: hits, their analogues and other compounds. The true share with any hit is near 3.9%. Cut-off read from the data, not from the text of the source, unless noted: active = inhibition above about 30%; inactive = the rest.

SMILES | FBA Mtb inh | GDH-TPI counter-1 | BH1578 lux ind | CCHFV vOTU inh | Mtb FBA confirm | GDH-TPI counter-2 | others
Cc1cc(OCC(=O)N2CCC(C(N)=O)CC2)c2c3c(c(=O)oc2c1)CCCC3 | 17 | -2 | 0 | -2 | . | .
CC(=O)Nc1cccc(S(N)(=O)=O)c1C | 0 | 5 | i | 1 | . | .
O=C(OCC(=O)c1ccc[nH]1)c1ccc(F)c(S(=O)(=O)N2CCOCC2)c1 | 2 | 11 | i | -5 | . | .
COc1ccc(N2C(=O)C(Cl)=C(Nc3ccccc3O)C2=O)cc1 | -3 | -6 | 0 | 9 | . | .
COc1ccc(NC(=O)NC(C)(C(F)(F)F)C(F)(F)F)cc1 | -3 | 8 | i | 1 | . | .
CC1=NN(c2nc(-c3ccc(Cl)cc3)cs2)C(=O)C1 | 5 | -2 | 0 | 1 | . | .
CCOC(=O)c1cn2cccnc2n1 | 104* | 11 | i | -38 | 151* | 134*
CCOc1ccc(C(=O)OC(C)CN2CCN(C)CC2)cc1 (stereo not given) | 4 | 7 | 0 | -12 | . | .
O=C(Nc1nnc(-c2ccncc2)s1)C1CCCO1 (stereo not given) | 82* | 26 | 1 | -32 | 15 | -6 | GDH-TPI DR=2*
C[C@@H](NC(=O)/C(C#N)=C/c1ccc(O)c(O)c1)c1ccccc1 | -14 | 6 | -3 | 6 | . | .
Cc1ccc(-c2nn(-c3ccccc3)cc2C2CC(c3cccs3)=NN2C(=O)CCC(=O)O)cc1 (stereo not given) | 5 | 1 | i | 24 | . | .
COc1ccc(-n2nc3ccc(NS(C)(=O)=O)cc3n2)cc1Cl | 92* | 11 | 0 | -23 | 36* | 22*
CCn1c(CCc2nc3ccccc3[nH]2)n[nH]c1=S | 2 | -2 | 0 | -8 | . | .
Cc1ccc(C(=O)Nc2ccc(O)c(C(=O)O)c2)o1 | 7 | 6 | 0 | 4 | . | .
CCOC(=O)N1CCN(C(=O)c2cnn3c(C)c(Cc4ccc(C)cc4)c(C)nc23)CC1 | 34* | 5 | -1 | . | 115* | 92*
C=CCn1cc(/C=N\NC(=O)c2cc3c(ccc4ccccc43)o2)c2ccccc21 | 2 | 3 | 1 | -15 | . | .
O=C1c2cccc3cccc(c23)C(=O)N1Cc1ccccn1 | 32* | 17 | i | -7 | 61* | 37*
Cc1ccc(S(=O)(=O)Nc2nc3ccccc3nc2NCC2CCCO2)c(C)c1 (stereo not given) | 30* | 15 | -1 | -20 | 108* | 92*
N#Cc1cccc(C#N)c1NCC1CCCO1 (stereo not given) | 97* | 13 | i | -89 | 184* | 122*
COc1ccc(N2CC(C(=O)N/N=C/c3ccccc3)CC2=O)cc1 (stereo not given) | 1 | 3 | -5 | -13 | . | .
C/C=C(/C)C(=O)O[C@@H]1[C@H](OC(C)=O)c2c(ccc3ccc(=O)oc23)OC1(C)C | 32* | 32* | i | 2 | 115* | 88*
O=C(Nc1ccc2c(c1)C(=O)N(c1ccccc1)C2=O)c1cccs1 | 0 | -1 | i | -6 | . | .
Cc1c(OC(C)C(=O)NCC(O)c2ccccc2)ccc2c3c(c(=O)oc12)CCCC3 (stereo not given) | 48* | 21 | -1 | -1 | + | 197*
CCCNC(=O)c1c(N)n(Cc2ccc3c(c2)OCO3)c2nc3ccccc3nc12 | 0 | 5 | -6 | . | . | .
Nc1nnc(CC(=O)N/N=C/c2ccc(-c3ccc(F)cc3)o2)s1 | 2 | 21 | -1 | 7 | . | .
SMILES | FBA Mtb inh | GDH-TPI counter-1 | BH1578 lux ind | CCHFV vOTU inh | Mtb FBA confirm | GDH-TPI counter-2 | others
COC(=O)c1sc(S(=O)(=O)N2CCN(CCO)CC2)c(C(=O)OC)c1C | 1 | -1 | 0 | -15 | . | .
Cc1ccc(-c2nc(C#N)c(N3CCC(C)CC3)o2)cc1 | 67* | 4 | i | -32 | 61* | 58*
CCOC(=O)C1=C(CSc2nc(-c3ccccc3)ccc2C#N)OC(N)=C(C#N)C1c1ccc(OC)cc1 (stereo not given) | 74* | 15 | 1 | 19 | 112* | 93*
Cn1nnnc1SCC(=O)Nc1nn(-c2ccccc2)nc1C(N)=O | 28* | 3 | 0 | -4 | 132* | 89*
CCOC(=O)CC(=O)CSc1nc2c(cc1C#N)CCC2 | 31* | 1 | 3 | -7 | 80* | 65*
COC(=O)C1=C(C)N(C)C(=NCc2ccc3c(c2)OCO3)NC1c1ccc(C(F)(F)F)cc1 (stereo not given) | . | . | . | 8 | . | .
COc1ccc2cc(C(=O)C3CCCN(C(=O)CCc4ccccn4)C3)ccc2c1 (stereo not given) | 96* | 9 | 0 | -128 | 94* | 62*
CCOC(=O)C1CCN(C(=O)CN(c2ccc(Oc3ccccc3)cc2)S(C)(=O)=O)CC1 | -1 | 2 | 0 | 19 | . | .
CCc1nc(-c2cc3ccc(C)cc3[nH]c2=O)no1 | 30* | 20 | 0 | -27 | 91* | 82*
Cc1c(OCC(=O)NC(Cc2ccc(Cl)cc2)C(=O)O)ccc2c3c(c(=O)oc12)CCC3 (stereo not given) | 6 | 7 | -1 | -7 | . | .
O=C1OC(=O)c2cc([N+](=O)[O-])ccc21 | 3 | 5 | 0 | 10 | . | .
Cc1cc(-c2nc3ccccc3o2)c2ccccc2n1 | 34* | 23 | -1 | 0 | 15 | -2 | GDH-TPI DR=5.7*
CCN(CC)C(=O)[C@H]1C[C@H](CC(=O)NCc2ccco2)C(=O)N2CCc3c([nH]c4cc(-c5ccco5)ccc34)[C@]12C | 27 | -5 | -1 | -19 | . | .
Cc1ccc(-c2cnc(-c3ccccc3C(=O)O)o2)cc1 | 70* | 0 | i | 1 | 11 | -3 | GDH-TPI DR=1.6*
CC(=O)c1ccc(-c2ccc(C(=O)NCC(c3ccc(F)cc3)N3CCOCC3)o2)cc1 (stereo not given) | 55* | 21 | -1 | -55 | 57* | 32*
COc1cc(CCC(=O)NCc2ccc(S(N)(=O)=O)cc2)cc(OC)c1OC | 1 | 3 | -1 | 4 | . | .
N#Cc1cn(CC(=O)NCC2CCCO2)c2ccccc12 (stereo not given) | -2 | 1 | i | 3 | . | .
O=C(COC(=O)c1ccccc1SCC(=O)NC1CCS(=O)(=O)C1)NC1CCS(=O)(=O)C1 (stereo not given) | 3 | 2 | -1 | 5 | . | .
CCN(CC)CCN1C2=C(C(=O)CC(C)(C)C2)C(c2cccc(F)c2)C2=C1CC(C)(C)CC2=O | 83* | 14 | i | -55 | + | 200*
COCc1cc(=O)n2[nH]cc(-c3ccsc3)c2n1 | 55* | 2 | i | -17 | 94* | 84*
O=c1cc(CN2CCc3ccccc32)c2ccc(O)cc2o1 | 41* | 6 | -1 | -22 | 3 | 2
O=C(c1cc2c(=O)n3ccccc3nc2s1)N1CCN(Cc2ccccc2)CC1 | 105* | 3 | -9 | -133 | -3 | -6
